# In article PMC7862700, “An all-to-all approach to the identification of sequence-specific readers for epigenetic DNA modifications on cytosine”:
# What was measured:
# Test in all cases: DAPPL (digital affinity profiling via proximity ligation, sequencing); 10 mM Tris-HCl pH 7.5, 50 mM NaCl, 1 mM DTT, 4% glycerol, room temperature, 30 min; GST-TFs on glutathione beads, 16-mer random dsDNA library, 0.1% formaldehyde crosslink after washing; high values mean tight binding
# FEV = target: T1, FEV (Homo sapiens, UniProt Q99581 1-238); settings: protein: recombinant; tags: N-terminal GST; dsDNA, one strand shown
# T1 sequence: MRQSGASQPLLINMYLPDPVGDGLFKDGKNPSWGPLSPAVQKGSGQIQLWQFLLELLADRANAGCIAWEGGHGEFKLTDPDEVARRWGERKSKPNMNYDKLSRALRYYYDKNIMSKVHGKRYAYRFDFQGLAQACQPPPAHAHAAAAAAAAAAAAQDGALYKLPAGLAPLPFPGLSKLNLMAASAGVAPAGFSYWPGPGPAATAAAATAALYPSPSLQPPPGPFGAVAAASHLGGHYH
# Method in brief: (§1)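 Binding signal is defined as a hexamer's read frequency for one factor over its frequency for the tag-only sample. To obtain reads, GST-fused human transcription factors were expressed in yeast, captured on glutathione beads, barcoded with DNA and pooled with that sample. Pools met 200 nmole of a 16-mer random double-stranded DNA library in Tris/NaCl/DTT/glycerol buffer for 30 min at room temperature before washing, 0.1% formaldehyde crosslinking, proximity ligation (BsaI/T4 ligase, 1 h, 37 °C), PCR and Illumina NextSeq500 sequencing.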
# ETV5 = ETV5 (Homo sapiens, UniProt P41161 1-510); settings: protein: recombinant; tags: N-terminal GST; dsDNA, one strand shown
# Method in brief: as §1
# HSF1 = HSF1 (Homo sapiens, UniProt Q00613 1-529); settings: protein: recombinant; tags: N-terminal GST; chain copies: 3; dsDNA, one strand shown
# Method in brief: as §1
# SPIC = target: T2, SPIC (Homo sapiens, UniProt Q8N5J4 1-248); settings: protein: recombinant; tags: N-terminal GST; dsDNA, one strand shown
# T2 sequence: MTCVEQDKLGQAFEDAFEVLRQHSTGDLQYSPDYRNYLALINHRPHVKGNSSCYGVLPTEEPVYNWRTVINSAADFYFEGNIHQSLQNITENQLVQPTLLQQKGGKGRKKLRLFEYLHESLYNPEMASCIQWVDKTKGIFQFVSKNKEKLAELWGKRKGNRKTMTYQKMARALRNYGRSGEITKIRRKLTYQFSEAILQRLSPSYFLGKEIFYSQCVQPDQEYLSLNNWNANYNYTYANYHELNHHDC
# Method in brief: as §1
# ELF4 = ELF4 (Homo sapiens, UniProt Q99607 1-663); settings: protein: recombinant; tags: N-terminal GST; dsDNA, one strand shown
# Method in brief: as §1
# ELK4 = target: T3, ELK4 (Homo sapiens, UniProt P28324-2 1-405); settings: protein: recombinant; tags: N-terminal GST; dsDNA, one strand shown
# T3 sequence: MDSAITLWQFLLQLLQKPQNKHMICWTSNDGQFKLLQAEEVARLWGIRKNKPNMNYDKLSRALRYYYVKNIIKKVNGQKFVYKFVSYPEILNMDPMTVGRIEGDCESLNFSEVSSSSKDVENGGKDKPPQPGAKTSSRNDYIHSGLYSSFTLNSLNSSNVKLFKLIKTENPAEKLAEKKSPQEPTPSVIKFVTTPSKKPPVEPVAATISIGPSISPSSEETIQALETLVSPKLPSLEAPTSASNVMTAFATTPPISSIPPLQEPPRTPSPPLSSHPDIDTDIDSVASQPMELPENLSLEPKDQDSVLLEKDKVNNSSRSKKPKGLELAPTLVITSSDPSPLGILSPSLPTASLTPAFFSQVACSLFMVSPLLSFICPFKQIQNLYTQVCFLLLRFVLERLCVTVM
# Method in brief: as §1
# ETV2 = target: T4, ETV2 (Homo sapiens, UniProt O00321 1-342); settings: protein: recombinant; tags: N-terminal GST; dsDNA, one strand shown
# T4 sequence: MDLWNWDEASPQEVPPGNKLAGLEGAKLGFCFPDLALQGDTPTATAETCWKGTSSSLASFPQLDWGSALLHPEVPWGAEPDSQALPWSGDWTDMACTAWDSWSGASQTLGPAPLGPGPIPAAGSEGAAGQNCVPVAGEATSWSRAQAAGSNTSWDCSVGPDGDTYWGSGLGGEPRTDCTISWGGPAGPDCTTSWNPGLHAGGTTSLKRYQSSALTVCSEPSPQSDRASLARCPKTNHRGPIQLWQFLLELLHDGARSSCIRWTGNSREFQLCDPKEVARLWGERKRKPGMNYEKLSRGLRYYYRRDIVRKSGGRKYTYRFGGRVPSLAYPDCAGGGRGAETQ
# Method in brief: as §1
# ELF3 = target: T5, ELF3 (Homo sapiens, UniProt P78545 1-371); settings: protein: recombinant; tags: N-terminal GST; dsDNA, one strand shown
# T5 sequence: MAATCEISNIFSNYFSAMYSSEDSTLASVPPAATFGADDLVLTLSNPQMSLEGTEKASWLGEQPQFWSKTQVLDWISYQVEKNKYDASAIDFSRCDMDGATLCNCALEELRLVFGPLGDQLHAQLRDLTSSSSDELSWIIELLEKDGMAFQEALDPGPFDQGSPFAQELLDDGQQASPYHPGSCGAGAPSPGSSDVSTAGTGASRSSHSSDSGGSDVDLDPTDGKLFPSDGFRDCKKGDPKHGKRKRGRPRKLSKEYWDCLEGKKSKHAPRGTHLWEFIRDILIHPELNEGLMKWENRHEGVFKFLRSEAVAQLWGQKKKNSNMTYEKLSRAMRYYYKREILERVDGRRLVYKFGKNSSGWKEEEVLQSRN
# Method in brief: as §1
# CRX = CRX (Homo sapiens, UniProt O43186 1-299); settings: protein: recombinant; tags: N-terminal GST; dsDNA, one strand shown
# Method in brief: as §1
# ETV1 = ETV1 (Homo sapiens, UniProt P50549 1-477); settings: protein: recombinant; tags: N-terminal GST; dsDNA, one strand shown
# Method in brief: as §1
# Chain of ELF4 (Q99607 whole entry): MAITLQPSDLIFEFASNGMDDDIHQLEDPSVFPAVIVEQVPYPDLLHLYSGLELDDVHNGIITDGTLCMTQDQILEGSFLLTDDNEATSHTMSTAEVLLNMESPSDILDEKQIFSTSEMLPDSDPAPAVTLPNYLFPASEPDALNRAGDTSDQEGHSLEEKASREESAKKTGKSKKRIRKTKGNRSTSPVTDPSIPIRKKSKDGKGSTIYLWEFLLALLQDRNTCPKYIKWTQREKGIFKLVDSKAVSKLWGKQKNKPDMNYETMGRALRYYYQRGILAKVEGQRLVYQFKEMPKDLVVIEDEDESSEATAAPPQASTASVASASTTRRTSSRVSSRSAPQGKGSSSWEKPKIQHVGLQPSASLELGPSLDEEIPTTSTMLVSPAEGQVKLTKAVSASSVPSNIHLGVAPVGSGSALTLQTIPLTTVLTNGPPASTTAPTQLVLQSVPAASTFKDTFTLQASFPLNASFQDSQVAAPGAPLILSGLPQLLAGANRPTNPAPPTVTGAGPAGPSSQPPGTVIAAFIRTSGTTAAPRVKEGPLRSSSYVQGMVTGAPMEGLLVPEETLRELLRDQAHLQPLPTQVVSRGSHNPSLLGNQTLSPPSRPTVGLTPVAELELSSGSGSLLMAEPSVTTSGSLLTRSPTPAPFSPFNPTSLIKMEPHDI
# Chain of HSF1 (Q00613 whole entry): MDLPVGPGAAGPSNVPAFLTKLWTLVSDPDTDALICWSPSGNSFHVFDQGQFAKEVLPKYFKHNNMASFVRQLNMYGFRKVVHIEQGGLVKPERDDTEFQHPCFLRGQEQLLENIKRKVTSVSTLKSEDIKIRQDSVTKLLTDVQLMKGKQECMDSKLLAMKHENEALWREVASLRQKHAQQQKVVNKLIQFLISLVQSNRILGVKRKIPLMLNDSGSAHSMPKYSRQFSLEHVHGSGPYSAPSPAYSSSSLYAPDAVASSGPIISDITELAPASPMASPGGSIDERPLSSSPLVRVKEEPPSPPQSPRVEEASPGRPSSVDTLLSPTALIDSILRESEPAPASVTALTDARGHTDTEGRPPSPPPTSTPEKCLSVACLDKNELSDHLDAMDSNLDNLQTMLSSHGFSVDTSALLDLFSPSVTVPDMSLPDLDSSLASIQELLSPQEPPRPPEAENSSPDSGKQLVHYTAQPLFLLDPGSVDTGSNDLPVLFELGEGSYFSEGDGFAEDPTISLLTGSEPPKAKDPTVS
# Chain of ETV1 (P50549 whole entry): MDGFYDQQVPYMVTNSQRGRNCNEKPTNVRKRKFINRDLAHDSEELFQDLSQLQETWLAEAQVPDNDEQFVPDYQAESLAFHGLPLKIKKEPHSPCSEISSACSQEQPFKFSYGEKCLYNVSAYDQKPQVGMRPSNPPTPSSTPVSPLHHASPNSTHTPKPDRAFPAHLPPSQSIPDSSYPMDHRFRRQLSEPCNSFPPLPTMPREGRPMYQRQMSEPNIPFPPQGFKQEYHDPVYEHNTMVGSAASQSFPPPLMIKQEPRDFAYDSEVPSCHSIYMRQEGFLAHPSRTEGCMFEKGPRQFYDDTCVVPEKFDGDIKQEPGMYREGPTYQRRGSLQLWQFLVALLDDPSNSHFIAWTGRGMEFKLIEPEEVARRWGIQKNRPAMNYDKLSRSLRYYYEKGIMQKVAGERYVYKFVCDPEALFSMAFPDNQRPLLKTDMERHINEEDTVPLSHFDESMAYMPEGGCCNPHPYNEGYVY
# Chain of ETV5 (P41161 whole entry): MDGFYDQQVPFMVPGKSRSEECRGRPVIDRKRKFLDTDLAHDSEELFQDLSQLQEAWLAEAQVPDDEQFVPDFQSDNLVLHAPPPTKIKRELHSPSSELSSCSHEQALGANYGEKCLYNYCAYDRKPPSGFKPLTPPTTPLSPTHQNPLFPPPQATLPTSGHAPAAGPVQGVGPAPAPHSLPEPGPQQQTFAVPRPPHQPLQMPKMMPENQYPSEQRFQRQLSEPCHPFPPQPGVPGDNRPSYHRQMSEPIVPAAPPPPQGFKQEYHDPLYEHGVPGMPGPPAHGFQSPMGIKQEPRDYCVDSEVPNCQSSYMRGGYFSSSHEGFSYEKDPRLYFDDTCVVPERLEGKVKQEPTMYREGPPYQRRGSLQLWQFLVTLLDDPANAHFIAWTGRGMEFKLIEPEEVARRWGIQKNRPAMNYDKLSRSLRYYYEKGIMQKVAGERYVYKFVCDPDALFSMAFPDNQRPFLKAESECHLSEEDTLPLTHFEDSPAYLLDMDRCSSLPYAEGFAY
# Chain of CRX (O43186 whole entry): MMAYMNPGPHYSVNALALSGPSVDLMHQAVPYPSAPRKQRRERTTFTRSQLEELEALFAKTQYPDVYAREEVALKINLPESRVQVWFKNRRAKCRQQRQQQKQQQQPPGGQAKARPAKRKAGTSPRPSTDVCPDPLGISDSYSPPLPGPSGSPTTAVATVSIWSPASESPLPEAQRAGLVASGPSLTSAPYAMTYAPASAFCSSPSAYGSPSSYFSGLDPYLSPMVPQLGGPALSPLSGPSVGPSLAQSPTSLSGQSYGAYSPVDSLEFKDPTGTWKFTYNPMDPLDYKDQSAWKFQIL
sequence,measurement,setting,value
GCTAAA,binding signal,FEV,"1.05 fold enrichment (6-mer frequency, TF over GST control)"
same,binding signal,ETV5,"1.15 fold enrichment (6-mer frequency, TF over GST control)"
same,binding signal,HSF1,"1.17 fold enrichment (6-mer frequency, TF over GST control)"
same,binding signal,SPIC,"1.09 fold enrichment (6-mer frequency, TF over GST control)"
same,binding signal,ELF4,"1.06 fold enrichment (6-mer frequency, TF over GST control)"
same,binding signal,ELK4,"1.11 fold enrichment (6-mer frequency, TF over GST control)"
same,binding signal,ETV2,"1.12 fold enrichment (6-mer frequency, TF over GST control)"
same,binding signal,ELF3,"1.07 fold enrichment (6-mer frequency, TF over GST control)"
same,binding signal,CRX,"1.4 fold enrichment (6-mer frequency, TF over GST control)"
same,binding signal,ETV1,"1.26 fold enrichment (6-mer frequency, TF over GST control)"
